# Experiments:
# [1] = target: T1, Inhibitor of nuclear factor kappa-B kinase subunit epsilon (Homo sapiens) (UniProt Q14164); settings: at 0.1 µM
# T1 sequence (whole entry): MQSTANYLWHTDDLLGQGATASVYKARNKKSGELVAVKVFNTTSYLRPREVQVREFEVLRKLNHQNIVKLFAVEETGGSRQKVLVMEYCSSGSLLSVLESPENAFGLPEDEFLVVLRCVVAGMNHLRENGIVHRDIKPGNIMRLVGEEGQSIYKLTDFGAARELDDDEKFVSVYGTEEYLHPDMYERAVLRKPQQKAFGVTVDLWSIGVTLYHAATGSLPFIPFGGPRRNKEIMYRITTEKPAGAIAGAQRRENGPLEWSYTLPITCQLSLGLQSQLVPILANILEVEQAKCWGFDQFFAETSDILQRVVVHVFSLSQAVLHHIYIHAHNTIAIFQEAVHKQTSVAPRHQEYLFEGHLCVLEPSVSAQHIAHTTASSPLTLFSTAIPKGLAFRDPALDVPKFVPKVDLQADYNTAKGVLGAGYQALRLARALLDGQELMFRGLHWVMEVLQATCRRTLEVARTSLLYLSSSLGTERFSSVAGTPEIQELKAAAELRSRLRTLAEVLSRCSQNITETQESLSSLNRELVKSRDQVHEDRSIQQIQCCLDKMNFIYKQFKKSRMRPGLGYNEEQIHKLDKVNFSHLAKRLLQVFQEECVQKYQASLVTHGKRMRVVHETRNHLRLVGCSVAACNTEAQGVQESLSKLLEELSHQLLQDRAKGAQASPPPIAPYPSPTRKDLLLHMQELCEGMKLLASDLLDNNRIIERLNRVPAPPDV
# [2] = target: T1, Inhibitor of nuclear factor kappa-B kinase subunit epsilon (Homo sapiens); settings: at 1 µM
# [3] = target: T2, Serine/threonine-protein kinase Nek1 (Homo sapiens) (UniProt Q96PY6); settings: at 0.1 µM
# T2 sequence (whole entry): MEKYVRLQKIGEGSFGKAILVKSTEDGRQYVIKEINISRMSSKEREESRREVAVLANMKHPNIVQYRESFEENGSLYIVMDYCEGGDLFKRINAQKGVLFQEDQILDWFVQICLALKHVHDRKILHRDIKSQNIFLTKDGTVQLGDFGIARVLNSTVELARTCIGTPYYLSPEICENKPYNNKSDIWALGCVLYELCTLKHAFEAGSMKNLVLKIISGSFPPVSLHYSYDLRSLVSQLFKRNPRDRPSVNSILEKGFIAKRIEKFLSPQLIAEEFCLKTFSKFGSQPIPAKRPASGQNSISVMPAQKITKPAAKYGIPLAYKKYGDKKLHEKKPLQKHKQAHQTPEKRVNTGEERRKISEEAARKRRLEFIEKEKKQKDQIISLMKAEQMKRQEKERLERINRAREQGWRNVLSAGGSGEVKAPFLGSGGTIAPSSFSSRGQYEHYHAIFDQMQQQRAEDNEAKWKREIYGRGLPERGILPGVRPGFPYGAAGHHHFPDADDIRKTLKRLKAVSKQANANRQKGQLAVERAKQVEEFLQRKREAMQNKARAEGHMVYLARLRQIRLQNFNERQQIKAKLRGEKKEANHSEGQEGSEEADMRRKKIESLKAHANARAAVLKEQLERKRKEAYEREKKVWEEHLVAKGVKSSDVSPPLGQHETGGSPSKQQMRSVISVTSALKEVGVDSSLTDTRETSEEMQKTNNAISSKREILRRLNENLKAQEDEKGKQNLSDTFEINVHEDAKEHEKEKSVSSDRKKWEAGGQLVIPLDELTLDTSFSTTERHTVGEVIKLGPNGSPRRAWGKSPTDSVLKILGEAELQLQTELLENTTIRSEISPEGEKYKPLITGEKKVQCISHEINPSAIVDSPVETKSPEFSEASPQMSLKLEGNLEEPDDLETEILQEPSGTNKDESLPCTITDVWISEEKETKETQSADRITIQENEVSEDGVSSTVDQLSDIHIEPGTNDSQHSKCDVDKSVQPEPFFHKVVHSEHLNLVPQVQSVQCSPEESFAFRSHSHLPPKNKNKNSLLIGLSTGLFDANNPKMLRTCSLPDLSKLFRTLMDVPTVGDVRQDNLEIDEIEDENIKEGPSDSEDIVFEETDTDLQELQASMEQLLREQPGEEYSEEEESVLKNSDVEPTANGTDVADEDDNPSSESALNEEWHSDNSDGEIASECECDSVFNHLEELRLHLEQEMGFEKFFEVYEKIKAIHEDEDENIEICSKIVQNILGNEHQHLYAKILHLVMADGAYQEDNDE
# [4] = target: T2, Serine/threonine-protein kinase Nek1 (Homo sapiens); settings: at 1 µM
# [5] = target: T3, Serine/threonine-protein kinase Nek2 (Homo sapiens) (UniProt P51955); settings: at 0.1 µM
# T3 sequence (whole entry): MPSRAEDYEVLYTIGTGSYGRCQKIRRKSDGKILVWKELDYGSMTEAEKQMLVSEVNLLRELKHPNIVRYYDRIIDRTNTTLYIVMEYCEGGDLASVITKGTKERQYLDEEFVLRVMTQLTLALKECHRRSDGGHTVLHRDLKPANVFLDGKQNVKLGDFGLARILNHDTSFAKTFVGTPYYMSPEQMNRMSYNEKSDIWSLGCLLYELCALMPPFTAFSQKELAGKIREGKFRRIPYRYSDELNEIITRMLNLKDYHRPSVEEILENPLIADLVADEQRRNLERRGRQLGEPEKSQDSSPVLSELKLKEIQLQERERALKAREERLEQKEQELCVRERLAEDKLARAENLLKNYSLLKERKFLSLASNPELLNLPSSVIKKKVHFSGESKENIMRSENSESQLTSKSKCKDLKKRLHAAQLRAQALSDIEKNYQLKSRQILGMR
# [6] = target: T3, Serine/threonine-protein kinase Nek2 (Homo sapiens); settings: at 1 µM
# [7] = target: Serine/threonine-protein kinase Nek6 (Homo sapiens) (UniProt Q9HC98); settings: at 0.1 µM
# [8] = target: Serine/threonine-protein kinase Nek6 (Homo sapiens) (UniProt Q9HC98); settings: at 1 µM
# [9] = target: Serine/threonine-protein kinase Nek7 (Homo sapiens) (UniProt Q8TDX7); settings: at 1 µM;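 also: reported values are mean inhibition of NEK7 from the GSK PKIS kinase screening panel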
# [10] = target: T4, Serine/threonine-protein kinase Nek9 (Homo sapiens) (UniProt Q8TD19); settings: at 0.1 µM;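 also: reported value is the mean percent inhibition of NEK9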
# T4 sequence (whole entry): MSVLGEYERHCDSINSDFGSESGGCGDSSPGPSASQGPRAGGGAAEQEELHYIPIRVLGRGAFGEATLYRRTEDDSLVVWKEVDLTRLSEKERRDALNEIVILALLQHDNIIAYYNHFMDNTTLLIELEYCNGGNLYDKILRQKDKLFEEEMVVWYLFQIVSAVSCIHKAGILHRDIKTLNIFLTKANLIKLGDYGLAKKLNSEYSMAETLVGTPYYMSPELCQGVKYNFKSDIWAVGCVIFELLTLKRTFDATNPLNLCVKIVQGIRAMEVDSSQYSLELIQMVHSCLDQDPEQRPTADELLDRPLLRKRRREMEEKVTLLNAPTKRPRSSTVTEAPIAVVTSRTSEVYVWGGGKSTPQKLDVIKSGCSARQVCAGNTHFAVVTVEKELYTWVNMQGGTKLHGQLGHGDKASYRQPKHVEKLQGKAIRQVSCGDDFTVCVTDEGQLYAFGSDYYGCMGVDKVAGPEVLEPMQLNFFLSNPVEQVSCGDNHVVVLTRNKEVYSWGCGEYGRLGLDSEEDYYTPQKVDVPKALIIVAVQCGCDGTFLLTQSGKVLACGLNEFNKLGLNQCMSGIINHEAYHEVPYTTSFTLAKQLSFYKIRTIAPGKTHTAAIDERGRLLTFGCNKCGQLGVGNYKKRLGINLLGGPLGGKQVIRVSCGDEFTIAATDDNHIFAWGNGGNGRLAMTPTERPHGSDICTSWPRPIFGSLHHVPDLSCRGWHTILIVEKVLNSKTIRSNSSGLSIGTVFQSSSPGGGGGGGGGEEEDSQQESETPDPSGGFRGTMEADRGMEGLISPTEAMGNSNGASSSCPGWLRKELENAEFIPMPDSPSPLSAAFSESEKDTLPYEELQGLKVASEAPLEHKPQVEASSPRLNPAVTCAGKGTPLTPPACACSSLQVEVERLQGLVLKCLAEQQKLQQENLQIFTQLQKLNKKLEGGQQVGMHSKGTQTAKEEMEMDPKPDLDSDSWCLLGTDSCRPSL
# Sequence of Serine/threonine-protein kinase Nek6 (Homo sapiens) (Q9HC98 whole entry): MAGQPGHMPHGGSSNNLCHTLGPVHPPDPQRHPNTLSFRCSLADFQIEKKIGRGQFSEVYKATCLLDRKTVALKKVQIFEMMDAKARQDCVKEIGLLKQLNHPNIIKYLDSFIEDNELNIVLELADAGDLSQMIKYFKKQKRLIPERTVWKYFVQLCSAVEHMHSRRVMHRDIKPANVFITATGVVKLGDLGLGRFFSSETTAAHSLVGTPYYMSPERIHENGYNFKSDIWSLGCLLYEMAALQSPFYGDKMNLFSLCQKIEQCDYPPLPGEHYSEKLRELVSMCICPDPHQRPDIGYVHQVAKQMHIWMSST
# Sequence of Serine/threonine-protein kinase Nek7 (Homo sapiens) (Q8TDX7 whole entry, looked up): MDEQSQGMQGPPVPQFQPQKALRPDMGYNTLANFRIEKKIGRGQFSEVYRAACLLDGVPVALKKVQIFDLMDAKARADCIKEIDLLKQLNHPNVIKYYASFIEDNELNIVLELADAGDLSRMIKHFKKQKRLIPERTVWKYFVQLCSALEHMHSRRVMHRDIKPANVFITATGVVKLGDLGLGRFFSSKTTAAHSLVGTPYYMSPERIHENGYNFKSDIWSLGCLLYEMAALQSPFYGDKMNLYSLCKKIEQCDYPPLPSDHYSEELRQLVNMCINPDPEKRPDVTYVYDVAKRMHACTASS
smiles,measurement,setting,value
C/C(Nc1ccc(S(N)(=O)=O)cc1)=C1/C(=O)Nc2ccccc21,inhibition,[1],-2.73%
same,inhibition,[2],2.23%
same,inhibition,[3],-0.12%
same,inhibition,[4],0.52%
same,inhibition,[5],-0.14%
same,inhibition,[6],0.19%
same,inhibition,[7],-4.26%
same,inhibition,[8],-0.83%
same,inhibition,[9],-0.23%
same,inhibition,[10],2.83%
